SENP8 block-1 = inhibitors of human SENP8 protease. Q96LD8. purified SENP8, Z-RLRGG-aminoluciferin cleavage, luminescence. inhibition, % at 10 µM. hit rate 1.2% among 330,000. AID 2540; in the data active = inhibition above about 50%
Target sequence (Q96LD8 whole entry, looked up): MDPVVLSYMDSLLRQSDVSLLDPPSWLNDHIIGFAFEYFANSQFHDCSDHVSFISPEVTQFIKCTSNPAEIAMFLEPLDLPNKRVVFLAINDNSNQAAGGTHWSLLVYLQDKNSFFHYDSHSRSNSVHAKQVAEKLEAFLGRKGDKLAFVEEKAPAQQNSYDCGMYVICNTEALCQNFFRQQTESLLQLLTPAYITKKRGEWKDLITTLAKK
SENP7 block = blocks the human protease SENP7; Q9BQF6; recombinant SENP7, Z-RLRGG-aminoluciferin luminescence, 40 min; inhibition, % at 5 µM; hit rate 1.5% among 330,000; AID 434973;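 active = inhibition above about 50% at the single test dose, limit read from the data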
Target sequence (Q9BQF6 706-1050 limits assumed): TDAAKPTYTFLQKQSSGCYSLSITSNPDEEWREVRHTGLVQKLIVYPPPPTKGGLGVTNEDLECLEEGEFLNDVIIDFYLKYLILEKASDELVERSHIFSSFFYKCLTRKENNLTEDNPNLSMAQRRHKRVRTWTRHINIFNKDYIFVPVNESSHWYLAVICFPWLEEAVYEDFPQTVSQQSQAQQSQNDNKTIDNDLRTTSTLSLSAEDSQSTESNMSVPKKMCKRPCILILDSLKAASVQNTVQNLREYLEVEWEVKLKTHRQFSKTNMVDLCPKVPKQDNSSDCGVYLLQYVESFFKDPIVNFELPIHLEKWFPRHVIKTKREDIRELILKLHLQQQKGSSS
HSP90 refold inh = blocks HSP90-mediated luciferase refolding in reticulocyte lysate. Rabbit reticulocyte lysate, luciferase refolding luminescence, 3 h. inhibition, % at 5.6 µM. hit rate 0.91% among 290,000;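 active = inhibition above the screen-wide mean plus 3 SD, computed separately per campaign, cut at about 16% in these data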;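 also: inhibitors lower the luminescence because luciferase stays unfolded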
SENP6 inh = blocks the human protease SENP6; inhibition, % at 10 µM; hit rate 1.8% among 330,000; Q9GZR1; Recombinant SENP6 catalytic domain, aminoluciferin luminescence;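 active = inhibition above about 50% at the single tested dose, limit read from the data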
SENP8 block-2 = blocks human SENP8 cleavage of Nedd8 substrate; recombinant SENP8, Nedd8 substrate fluorescence; Q96LD8; inhibition, % at 20 µM; hit rate 0.64% among 360,000; in the data active = inhibition mostly above about 40%, no sharp cut-off; inactive = mostly below about 27%
SENP8 inh conf = confirmation of human SENP8 protease inhibitors. shares compounds with SENP8 block-2. purified SENP8, Nedd8-AMC/pro-Nedd8 cleavage fluorescence, 30 min. inhibition, % at 25 µM. hit rate 15% among 1,400; in the data active = inhibition mostly above about 39%, no sharp cut-off; inactive = mostly below about 34%
Hits are given with their value; 0 = inactive; - = no result given. Sampled rows, rich in hits. Any-hit rate of the full collection: about 2.7%.

SMILES	SENP8 block-1	SENP7 block	HSP90 refold inh	SENP6 inh	SENP8 block-2	SENP8 inh conf
COc1ccc(OC)c(S(=O)(=O)N2CCC(C(=O)N3CCc4ccccc4C3)CC2)c1	0	0	0	0	44	0
CCN(CC(=O)Nc1ccc(NC(C)=O)cc1)C(=O)c1ccc(N2CCCC2)c([N+](=O)[O-])c1	0	0	-	0	0	-
CC(C)(C)c1ccc(/C=N/N2CCN(c3ccccn3)CC2)cc1	0	0	0	0	0	-
CC1(C(=O)Nc2ccccc2Cc2ccccc2)CCN1Cc1ccccc1Cl (configuration not stated)	-	-	-	-	0	-
CNc1ncnc(Sc2ccc(Cl)cc2)c1[N+](=O)[O-]	0	0	0	0	42	0
O=C1CC(O)(C(F)F)Oc2ccc3ccccc3c21 (configuration not stated)	0	0	0	0	0	-
CCOc1ccccc1NC(=O)Cc1coc2ccc(C)cc12	0	0	0	0	0	-
Cc1ccc(OCc2ccc(C(=O)N3CCCC3)o2)c([N+](=O)[O-])c1	0	0	0	0	0	-
Cc1ccc(OCCCCN2CCCCC2)cc1	0	0	0	0	0	-
CC(C)C[C@H](NC(=O)N1CC(=O)Nc2ccccc21)C(=O)N[C@@H](Cc1c[nH]c2ccccc12)C(=O)O	0	0	0	0	0	-
CCN(C(=O)COC(=O)c1cnc(C)cn1)C1CCCCC1	0	0	0	0	40	0
Nc1c(-c2ccccc2)cnn1-c1cccc(C(F)(F)F)c1	0	0	0	0	0	-
CCOC(=O)c1cccc(NC(=O)CSc2nnnn2CC)c1	0	0	0	0	0	-
Cc1ccccc1/C=C1\OC(=O)c2ccccc21	0	0	0	0	0	-
CS(=O)(=O)NCc1csc(-c2ccccc2)n1	0	0	0	0	44	0
COc1cccc(Nc2cc(N3CCOCC3)c3nonc3c2[N+](=O)[O-])c1	0	0	0	0	44	0
Cc1cc(OCC[N+]2(C)CCCCC2)nc2ccccc12	0	0	0	0	0	-
O=C(O)C1CCCN(C(=O)/C=C/c2ccccc2)CC1 (configuration not stated)	-	-	-	-	0	-
Cc1ccc(C(=O)NCC(=O)OCC(=O)N2CCCc3ccccc32)cc1	0	0	0	0	55	0
COc1cc(NC(C)=O)c2ncccc2c1[N+](=O)[O-]	0	0	0	0	48	0
NCCNC(=O)c1ncsc1-c1cccc(F)c1	0	0	-	0	0	-
O=[N+]([O-])c1cccc(-c2ccc(/C=N/NC(=S)Nc3cccc(F)c3)o2)c1	0	0	0	0	52	0
CN(C)S(=O)(=O)c1ccc(SCC(=O)Nc2ccc3c(c2)OCCO3)nc1	0	0	-	0	0	-
NC(=O)N/N=C/C=C/c1ccc(F)cc1	0	0	0	0	43	0
CC(C)N(Cc1cnn(C)c1)Cc1nc(Cc2ccccc2Cl)no1	0	0	0	0	47	0
SMILES	SENP8 block-1	SENP7 block	HSP90 refold inh	SENP6 inh	SENP8 block-2	SENP8 inh conf
CCS(=O)(=O)N1CCCC(C(=O)N2CCc3ccccc3C2)C1 (configuration not stated)	0	0	0	0	53	54
COc1ccc(C(C)(C)C)cc1NC(=O)c1ccc2c(c1)SC1=NS(=O)(=O)CCN12	0	0	0	0	0	-
Nc1nnnn1/N=C/c1cccc(O)c1	0	0	0	0	0	-
CC(C)=CCc1c2c(c3occ(-c4ccc(O)cc4)c(=O)c3c1O)C=CC(C)(C)O2	0	0	0	0	43	0
C=CCn1c(SCCOc2ccc(OC)cc2)nnc1C(CO)NC(=O)c1ccc(OC)cc1 (configuration not stated)	0	0	0	0	0	-
Cc1ccc(S(=O)(=O)N[C@H](C(=O)N2CCC(C(=O)N[C@H](C(=O)O)c3ccccc3)CC2)C(C)C)cc1	0	0	0	0	48	0
CC(C)(C)c1cc(CCC(=O)NCc2cccnc2)cc(C(C)(C)C)c1O	0	0	0	0	0	-
CC(=O)C1=C(C)NC2(O)c3ccccc3C(=O)C12O (configuration not stated)	0	0	0	0	66	53
COc1ccc2occ(C(=O)c3ccccc3)c2c1	0	0	0	0	0	-
CCCCSc1nnc(-c2ccc(NC(=O)CCc3ccccc3)cc2)n1C	0	0	0	0	0	-
COc1ccc2cc(C(=O)N(C)CC(=O)Nc3ccccc3Br)ccc2c1	0	0	-	0	0	-
Cc1ccc(NC(=O)c2ccc(Nc3c([N+](=O)[O-])cc([N+](=O)[O-])cc3[N+](=O)[O-])cc2)cc1	0	0	0	0	42	0
CC(=O)Nc1ccc(S(=O)(=O)N(C)CC(=O)OCC(=O)NC(C)C23CC4CC(CC(C4)C2)C3)cc1 (configuration not stated)	0	0	0	0	0	-
COc1ccc2[nH]cc(CCNC(=O)COc3ccc4ccc(=O)oc4c3)c2c1	0	0	0	0	42	0
Cn1c2ccccc2c2nnc(NN)nc21	0	0	0	0	77	38
Cc1cc2ccccn2c1C(=O)c1ccc(NN)c([N+](=O)[O-])c1	0	0	0	0	42	0
CS(=O)(=O)N(CC(=O)NCc1ccccc1)Cc1ccc(Cl)cc1	0	0	0	0	0	-
Cn1cnc2nc[nH]c2c1=O	-	-	-	-	58	0
Cn1cnnc1Sc1cc(N2CCN(S(=O)(=O)c3ccc(Cl)c(Cl)c3)CC2)ccc1[N+](=O)[O-]	0	0	0	0	62	0
Cc1ccc(-c2nc(N=Nc3ccc(O)cc3)n[nH]2)cc1	0	0	0	0	0	-
c1ccc(Cn2cc(-c3cccnc3)cn2)cc1	0	0	-	0	0	-
CCCC(C)C(=O)Nc1nc(C)c(-c2csc(Nc3ccccc3OC)n2)s1 (configuration not stated)	0	0	0	0	0	-
COc1ccc(/C=N/NC(=O)c2cccnc2)cc1COc1ccc([N+](=O)[O-])c(C)c1	0	0	0	0	0	-
CN(C)c1oc(-c2cccs2)nc1C#N	0	0	0	0	0	-
O=[N+]([O-])c1ccc(-[n+]2nc(-c3ccccc3)nn2-c2ccccc2)cc1	0	0	0	0	50	45
SMILES	SENP8 block-1	SENP7 block	HSP90 refold inh	SENP6 inh	SENP8 block-2	SENP8 inh conf
COc1cccc(-c2nc(-c3ccc(NC(=O)c4ccncc4)cc3)no2)c1	0	0	0	0	0	-
CCN(CC)S(=O)(=O)c1cc([N+](=O)[O-])ccc1NNC(=O)Nc1ccccc1OC	0	0	0	0	51	0
Cc1cc(C)n(-c2cc(N3CCN(C(=O)c4ccc(C(C)(C)C)cc4)CC3)ccc2[N+](=O)[O-])n1	0	0	0	0	45	0
COc1ccc(C(=O)/C=C(\C)Nc2ccc3c(c2)OCO3)cc1	0	0	0	0	41	0
Cc1ccc(NC(=O)c2ccc(N3CCOCC3)c([N+](=O)[O-])c2)cc1S(=O)(=O)N1CCOCC1	0	0	0	0	44	0
N#Cc1cccc(CN2CCCN(Cc3ccc(F)cc3)S2(=O)=O)c1	0	0	0	0	0	-
COc1cc(C(=O)OC2CC3CCC2(C)C3(C)C)ccc1OC(C)=O (configuration not stated)	0	0	0	0	62	0

Screening data from PubChem.
